Wnt bcat act: Wnt/beta-catenin pathway activators, primary screen, cell-based, plate reader, single point. Wnt/beta-catenin reporter cell assay, activator. activation, % at 9.35 µM. 300,000 tested, 1.2% active. AID 743398, 2014; in the data active means activation above about 30%, passing the limit was not always enough; inconclusive means no clear call, values can overlap the other calls;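 further: 0% = neutral control wells and 100% = positive control wells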
FGF22 binding: binders of human FGF22 protein, primary screen, FGF22 synaptogenesis inhibitor project, biophysical, thermal shift, single point; recombinant FGF22 thermal shift, SYPRO orange fluorescence; percent of sucrose octasulfate shift, DMSO zero; 340,000 tested, 1.5% active; Fibroblast growth factor 22 (Homo sapiens), Q9HCT0; activity (Tm shift, normalised), % at 9.99 µM;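 active means mean Tm shift, scaled 0 neutral to 100 positive control, at about 1.3% or above, every replicate too, limit read from the data; inconclusive means no clear call, values can overlap the other calls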
Target sequence (Q9HCT0 whole entry, looked up): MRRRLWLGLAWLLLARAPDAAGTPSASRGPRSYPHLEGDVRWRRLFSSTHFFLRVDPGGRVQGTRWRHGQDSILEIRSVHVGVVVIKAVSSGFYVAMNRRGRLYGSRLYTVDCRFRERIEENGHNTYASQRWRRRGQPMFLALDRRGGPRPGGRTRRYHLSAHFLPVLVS
SMARCA2 act: SMARCA2 (BRM) function activators, primary screen, cell-based, luminescence, high throughput | MG213 cells, MMTV-luciferase reporter, dexamethasone, overnight | activation, % at 9.1 µM | 370,000 tested, 1% active | AID 652017, 2013; in the data active means activation above about 7.8%;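 further: 0% = vehicle wells and 100% = reference activator wells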
MLL AF4-AF9 inh: inhibitors of AF4 peptide binding to AF9, primary screen, biochemical, AlphaScreen, biotin-AF4 peptide, FLAG-AF9, single point; inhibition, % at 10 µM; 350,000 tested, 0.47% active;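 active means every replicate reaching a set inhibition limit, whatever the replicate mean, cut at about 25% in these data; inconclusive means mean inhibition reaches that limit but some replicates miss it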;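 further: 0% = plate neutral control median and 100% = total signal loss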
Target sequence (P42568 whole entry, looked up): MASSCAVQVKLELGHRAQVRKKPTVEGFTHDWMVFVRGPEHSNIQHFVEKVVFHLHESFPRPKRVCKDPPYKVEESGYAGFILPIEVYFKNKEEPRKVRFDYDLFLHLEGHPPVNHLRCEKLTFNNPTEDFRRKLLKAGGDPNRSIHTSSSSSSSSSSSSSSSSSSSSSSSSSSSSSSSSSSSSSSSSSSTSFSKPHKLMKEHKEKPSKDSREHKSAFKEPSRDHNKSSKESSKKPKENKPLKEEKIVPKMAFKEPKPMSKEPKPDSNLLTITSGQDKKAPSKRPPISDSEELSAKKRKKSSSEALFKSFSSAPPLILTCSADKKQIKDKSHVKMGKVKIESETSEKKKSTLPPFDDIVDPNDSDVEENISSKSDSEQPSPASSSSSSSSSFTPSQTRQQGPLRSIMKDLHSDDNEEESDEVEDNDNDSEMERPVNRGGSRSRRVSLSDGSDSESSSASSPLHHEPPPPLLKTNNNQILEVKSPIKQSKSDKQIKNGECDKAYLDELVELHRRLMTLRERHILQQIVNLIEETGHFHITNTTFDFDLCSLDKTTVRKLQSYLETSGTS
MITF act: activators of MITF-driven TRPM1 promoter reporter, primary screen, cell-based, SK-MEL-5, luciferase, single point. SK-MEL-5 TRPM1-promoter luciferase, 24 h; % of positive control, neutral wells = 0. activation, % at 12.5 µM. 300,000 tested, 0.75% active. AID 588334, 2011;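 active means mean activation of at least 80% with every replicate also reaching 80%; inconclusive means mean reaches 80% but some replicate falls short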;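 further: 0% = neutral control wells and 100% = parthenolide positive control wells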
esBAF inh: Bmi1 luciferase reporter increase in mESCs, primary screen, esBAF inhibitor project, mouse ES cells, Bmi1 luciferase knock-in, single point; 24 h; 100% = twice the neutral-well signal; reporter increase, % at 12.5 µM; 350,000 tested, 2% active; in the data active means activation above about 40%; inconclusive means no clear call, values can overlap the other calls;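 further: 0% = median of the plate's neutral control wells and 100% = double that signal; a rise in the Bmi1 reporter signal indicates esBAF inhibition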
* hit, by the source's call; ? = inconclusive; · = no result shown. Only some compounds are listed: those with a hit (about 4.3% of all), similar ones and a draw of the others.

SMILES | Wnt bcat act | FGF22 binding | SMARCA2 act | MLL AF4-AF9 inh | MITF act | esBAF inh
CSC1=NCCN1S(=O)(=O)c1ccc2ccccc2c1 | -3.9 | 0.0 | 1.7 | -7.2 | 11.4 | ·
CN1Cc2c(N3CCOCC3)nc3sc(C(=O)c4ccc(Br)cc4)c(N)c3c2CC1(C)C | -1.2 | -0.3 | 3.2 | 30.5* | · | ·
Cc1ccc2nc(NC(=O)CCNS(=O)(=O)c3cccs3)sc2c1 | 11.9 | · | -0.6 | · | 46.4 | 69.6*
COCC1CCN(C(=O)c2cc(COc3cncc(Cl)c3)on2)C1 (stereo unspecified) | 1.9 | 0.0 | -0.9 | -5.3 | 1.1 | -1.2
NC(=O)C1CCN(c2nc(-c3ccccc3F)cs2)CC1 | ? | -0.1 | 6.8 | 2.6 | 87.9* | 38.1
CN1C(=O)c2cc(NC(=O)C3CC3)ccc2OC[C@H]2O[C@@H](CC(=O)Nc3cc(F)ccc3F)CC[C@@H]21 | · | -0.4 | · | -2.2 | · | ·
CCSc1nnc2c(n1)OC(C)(C)Nc1ccccc1-2 | 18.6 | 0.2 | 3.1 | -2.5 | 12.1 | 48.3*
CCCCOC(=O)Nc1ccc(C)c(Cl)c1 | -3.3 | · | 3.8 | · | 60.2 | 56.8*
CC(C)c1ccc(CNc2ccc(N3CCOCC3)cc2)cc1 | -3.6 | · | -1.2 | · | -6.8 | 6.4
C=C(NC(=O)C(=C)NC(=O)c1csc(C2=NC3c4csc(n4)C4NC(=O)c5csc(n5)C(C(C)(O)C(C)O)NC(=O)C5CSC(=N5)/C(=C/C)NC(=O)C(C(C)O)NC(=O)c5csc(n5)C3(CC2)NC(=O)C(C)NC(=O)C(=C)NC(=O)C(=C)NC(=O)C(C(C)C)NC2C=Cc3c(C(C)O)cc(nc3C2O)C(=O)OC4C)n1)C(N)=O (stereo unspecified) | 4.0 | 0.0 | 8.6* | 0.7 | -94.6 | ·
CCOC(=O)c1cc(-c2ccc3c(c2)OCCO3)n[nH]1 | 13.8 | 0.1 | 7.5 | -1.0 | 69.2 | ·
COc1ccc(C(=O)O/N=C(\N)c2cccc(C)c2)cc1OC | 20.9 | -0.7 | 3.9 | -3.2 | 65.2 | 68.8*
COc1ccc(-c2cc(-c3cc(OC)ccc3O)[nH]n2)cc1 | · | · | 0.2 | · | · | 53.6*
Cn1cnc(S(=O)(=O)N2C[C@@H](O)COC[C@H]3O[C@H](CC(=O)NCc4ccc(F)cc4)CC[C@@H]32)c1 | · | 0.1 | · | -0.7 | · | -2.4
O=C(O)c1ccc(Sc2nnnn2-c2ccccc2)c([N+](=O)[O-])c1 | 9.3 | · | -4.7 | · | 3.0 | -2.6
CCOC(=O)c1ccc(-c2nnc(-c3ccc(Cl)cc3Cl)o2)cc1 | · | · | -0.2 | · | 87.4* | 44.6*
COCCNC(=O)C[C@@H]1C=C[C@@H](NC(=O)NC2CCCC2)[C@@H](CO)O1 | · | -0.1 | · | -9.6 | · | -1.3
CC(=O)Nc1ccc(NC(=O)C(C)OC(=O)c2ccccc2Sc2ccccc2C#N)cc1 (stereo unspecified) | -2.0 | 0.0 | -0.6 | 96.1* | 14.7 | -2.2
CC(C)(C)c1ccc(COC(=O)Nc2ccc(F)cc2)cc1 | 3.4 | 0.1 | 0.1 | 1.4 | 67.2 | ·
COc1ccc(C2=NN3C(C2)c2ccccc2OC3c2cccs2)cc1 (stereo unspecified) | 49.5* | 0.2 | 3.4 | 4.3 | 56.8 | ·
O=C(Nc1cccc2ccccc12)c1ccc2sc([C@@H]3O[C@H](CO)[C@@H](O)[C@H]3O)nc2c1 | 0.0 | 0.0 | 1.2 | -0.7 | · | 41.7*
Fc1ccc(-c2nc(-c3cccs3)no2)cc1 | -5.5 | -0.1 | -2.2 | 6.0 | 57.9 | ·
O=C(CCSc1ccc(Cl)cc1)N1CCOCC1 | 24.9 | · | 1.3 | · | · | 42.0*
Cc1ccc(NC(=O)CCOc2ccccc2)cc1 | 24.4 | 0.0 | 2.5 | 0.0 | 90.2* | 55.9*
Cc1ccc(NS(=O)(=O)c2ccc3c(c2)NC(=O)C(C)C(=O)N3)c(Br)c1 (stereo unspecified) | 0.1 | 0.1 | -3.2 | -0.2 | · | 3.7
SMILES | Wnt bcat act | FGF22 binding | SMARCA2 act | MLL AF4-AF9 inh | MITF act | esBAF inh
COc1cccc(/C=C2\CCC(C3CCCC3)C2=O)c1OC (stereo unspecified) | 29.9 | 0.2 | 4.7 | 7.1 | 74.7 | 67.4*
COc1cc(C#Cc2c(-c3cncn3C)n(C)c3ccc(-c4cnc(N5CCOCC5)nc4)cc23)cc(OC)c1 | 21.6 | -0.2 | 7.4 | 10.7 | 89.1* | 28.6
CCOc1ccc(S(=O)(=O)Nc2ccc(C(=O)NN)cc2)cc1 | 53.0* | 0.0 | -3.7 | -1.7 | -1.4 | 1.4
Cc1ccc2nc(-c3ccc(NC(=O)CSc4nccc(=O)[nH]4)cc3)sc2c1 | · | 0.1 | 1.9 | -0.2 | 39.0 | ·
COCC(=O)N1[C@@H](CO)[C@@H](c2ccc(-c3ccccc3OC)cc2)C12CN(C(C)=O)C2 | · | -0.2 | · | 1.6 | · | ·
C[C@H](CO)N1C[C@H](C)[C@H](CN(C)Cc2ccc3c(c2)OCO3)OCCCC[C@H](C)Oc2ccc(NC(=O)Cc3ccccc3)cc2C1=O | · | -0.2 | · | · | · | 7.4
C[C@H](CO)N1C[C@H](C)[C@H](CN(C)C(=O)NC2CCCCC2)Oc2ccc(NC(=O)Nc3ccccc3)cc2C1=O | · | -0.7 | · | -3.4 | · | -4.1
CCOCCCNC(=S)NCCNc1nc2ccc(C)cc2cc1C#N | -4.1 | 43.7* | 1.1 | -7.4 | -16.6 | ·
CCNC(=O)NC(=O)CSc1ccccc1F | · | · | -1.0 | · | -0.2 | ·
O=Nc1c(-c2ccccc2)cc2ccccn12 | 5.5 | 43.1* | 1.1 | ? | 21.2 | 20.4
Cc1ccc2oc(=O)c(/C=C(\O)c3cccs3)nc2c1 | 35.2* | -0.1 | 5.2 | 0.0 | · | ·
COc1ccc2c(COC(=O)CC3Sc4ccccc4NC3=O)cc(=O)oc2c1 (stereo unspecified) | 10.5 | 43.7* | 0.6 | -0.4 | 8.7 | ·
C[C@@H]1CCCCO[C@@H](CN(C)C(=O)c2ccccc2)[C@H](C)CN([C@@H](C)CO)C(=O)c2cc(NS(=O)(=O)c3ccccc3)ccc2O1 | · | 0.1 | · | 2.1 | · | 8.5
O=C(c1ccco1)N1CCN(C(=O)c2ccccc2OC(=O)C23CC4CC(CC(C4)C2)C3)CC1 | · | · | -1.9 | · | 3.3 | -12.4
CCn1c(C)nc2cc(C(=O)NNC(=O)c3ccc(C)cc3)ccc21 | 12.9 | 0.4 | 4.1 | 0.6 | 31.3 | 28.4
O=C(O)c1cc(Nc2cc(Cl)c3nonc3c2[N+](=O)[O-])ccc1O | -1.0 | 1.8* | -1.7 | -0.8 | 7.1 | -0.7
CC(C)(C)c1csc(NC(=O)c2ccc3nccnc3c2)n1 | · | · | 5.9 | · | 114.4* | ·
COc1ccc(NC(=O)c2ccc(C)cc2)cc1 | 9.3 | -0.2 | 2.2 | -4.5 | 42.3 | -29.7
O=C(NNc1nc2cc3c(cc2s1)OCO3)c1cccc(F)c1 | 6.0 | -0.1 | 4.4 | 0.1 | 56.4 | 47.2*
CCN(CC)CCNC(=O)c1cc2c(-c3ccc(Cl)cc3)nn(C)c2s1 | -4.0 | -0.8 | 10.8* | 14.2 | -61.3 | -28.3
CC(CC(=O)Nc1nc2ccccc2[nH]1)c1ccccc1 (stereo unspecified) | 2.3 | · | 5.0 | · | 60.5 | 70.1*
CCOc1ccc(S(=O)(=O)Nc2ccc(C(=O)NNC(=O)c3ccncc3)cc2)cc1 | 1.5 | 0.4 | -2.4 | -5.3 | -0.1 | ·
CC(C)C#Cc1ccc2c(c1)O[C@@H](CN(C)C(=O)c1cccnc1)[C@H](C)CN([C@H](C)CO)S2(=O)=O | · | -0.1 | · | 1.1 | · | 5.9

Source: PubChem (several laboratories)
